Most compounds without a hit are left out; they make up all but 4.1% or so of the library.
TIM10 inh: growth inhibitors of isogenic TIM10 control yeast, primary screen, counter-screen for tim10-1 yeast inhibitor project, luminescence, uHTS | inhibition, % at 10 µM | S. cerevisiae TIM10 strain growth, BacTiter-Glo luminescence, 24 h | 1.4% of 330,000 active;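 active means inhibition of 40% or more at the single tested concentration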;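 further: wild-type TIM10 isogenic control strain grown at permissive 25 °C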
NALP1 inh: NALP1 inflammasome inhibitors in reconstituted yeast, colorimetric, S. cerevisiae, triplicate retest; S. cerevisiae NALP1/ASC/caspase-1 growth, X-gal OD620, 72 h; 0.61% of 280,000 active; inhibition, % at 10 µM; in the data active means inhibition mostly above about 24%, no sharp cut-off; inactive means mostly below about 32%
NLRP3 yeast inh: NALP3 inflammasome inhibitors in reconstituted yeast, primary screen, luminescence, uHTS | AID 2825, 2010 | inhibition, % at 10 µM | Yeast reconstituted NLRP3/ASC/caspase-1, beta-gal luminescence, 24 h | 0.39% of 330,000 active;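 active means inhibition of 50% or more; inactive means inhibition below 50%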;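 further: plate controls were induced DMSO wells for no effect and uninduced yeast grown without galactose for full effect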
tim23-1 inh: growth inhibitors of tim23-1 mutant yeast, primary screen, luminescence, uHTS; S. cerevisiae tim23-1 growth, BacTiter-Glo luminescence, 24 h; inhibition, % at 20 µM; 1.3% of 330,000 active; AID 463212, 2010;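 active means growth inhibition of the mutant yeast at or above 50%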;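 further: temperature-sensitive mutant grown at 25 °C; plate controls were DMSO-treated mutant yeast for no effect and medium wells lacking yeast for full effect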
tim10-1 inh: growth inhibitors of tim10-1 mutant yeast, primary screen, luminescence, uHTS; inhibition, % at 20 µM; AID 463190, 2010; S. cerevisiae tim10-1 ts strain growth, BacTiter-Glo, 24 h; 2.2% of 330,000 active;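 active means inhibition of at least 40%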;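 further: mutant grown at 25 °C; 0% = DMSO wells with yeast and 100% = wells holding no yeast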
PfHsp90 set2: growth inhibition of PfHsp90-expressing yeast, primary screen, antimalarial PfHsp90 inhibitor project, S. cerevisiae, BacTiter-Glo luminescence, single point, set 2; BacTiter-Glo ATP, 48 h; yeast lacking PDR1 and PDR3 efflux regulators; inhibition, % at 9.4 µM; 0.32% of 310,000 active;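 active means every replicate shows inhibition above about 80%, whatever the replicate mean, limit read from the data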;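 further: 0% = DMSO neutral controls and 100% = 20 µM radicicol positive controls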
tim10-1 confirm: growth inhibitors of tim10-1 mutant yeast, confirmation, single concentration, luminescence, S. cerevisiae | shares compounds with tim10-1 inh | 56% of 7,400 active | AID 463213, 2010 | S. cerevisiae tim10-1 ts strain growth, BacTiter-Glo, 24 h | inhibition, % at 20 µM;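 active means inhibition of yeast growth at or above a set limit in either of two repeat tests at 20 µM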;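 further: tim10-1 mutant grown at permissive 25 °C to find synthetic lethal compounds; 0% = DMSO yeast wells and 100% = medium wells without yeast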
tim10 confirm: growth inhibitors of wild-type TIM10 yeast, confirmation, counter-screen for tim10-1 synthetic lethality project, single concentration, luminescence, S. cerevisiae. shares compounds with TIM10 inh. S. cerevisiae tim10 strain growth, BacTiter-Glo luminescence, 24 h. inhibition, % at 10 µM. 63% of 4,600 active. AID 463215, 2010;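 active means inhibition of yeast growth at or above a set limit in either of two replicates at 10 µM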;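 further: this counterscreen used the strain with wild-type TIM10; 0% = yeast with DMSO and 100% = medium wells lacking yeast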
tim23-1 confirm: tim23-1 mutant yeast growth inhibitors, confirmation, luminescence, single concentration; shares compounds with tim23-1 inh; S. cerevisiae tim23-1 growth, BacTiter-Glo luminescence, 24 h; inhibition, % at 20 µM; AID 463218, 2010; 83% of 4,400 active;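 active means inhibition above about 39% in either of two replicate wells at 20 µM, limit read from the data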;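 further: temperature-sensitive tim23-1 mutant grown at 25 °C; 0% = DMSO wells with yeast and 100% = medium wells without yeast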
An asterisk follows results filed as active; ? = inconclusive; nt = no result given.

SMILES | TIM10 inh | NALP1 inh | NLRP3 yeast inh | tim23-1 inh | tim10-1 inh | PfHsp90 set2 | tim10-1 confirm | tim10 confirm | tim23-1 confirm
O=C(CCc1nnc2n(CCc3ccccc3)c(=O)c3ccccc3n12)NCCCN1CCCCC1 | 12 | 12 | 7 | 4 | 25 | -12 | nt | nt | nt
Cn1c(/C(C#N)=C/C2CC=CCC2)nc2ccccc21 (centres undefined) | 34 | 45 | 28 | 69* | 43* | -17 | 39* | nt | 51*
CN1/C(=C\C(=O)Nc2ccc(Cl)cc2)C(C)(C)c2ccccc21 | 59* | 49 | 18 | 68* | 52* | 37 | 62* | 54* | 78*
CC1=C(CC(=O)c2ccccc2)C(=O)c2ccccc2C1=O | 33 | 2 | 6 | 64* | 48* | nt | 42* | nt | 69*
Cc1cc(C(=O)N/N=C/C=C/c2ccccc2[N+](=O)[O-])c(C)o1 | 56* | 12 | 2 | 55* | 45* | 15 | 44* | 41* | 57*
CCC(C)(C)c1ccc(OCCCC[n+]2ccc(C)cc2)c(C(C)(C)CC)c1 | -38 | 6 | -32 | 60* | 42* | nt | 17 | nt | 39*
Cc1ccc(Nc2nnc(C)c3ccccc23)c(C)c1 | 5 | nt | 25 | 2 | 7 | 2 | nt | nt | nt
COc1ccc(CN(C)C(=O)c2ccc(NS(=O)(=O)c3ccc4[nH]c(=O)[nH]c4c3)cc2)c(OC)c1OC | 3 | nt | 12 | -4 | -8 | -6 | nt | nt | nt
O=C1CSc2ccc(S(=O)(=O)N3CCN(c4ccccc4F)CC3)cc2N1 | 5 | 34 | 12 | 23 | 13 | -9 | nt | nt | nt
CC(C)CN1C(=O)C(=O)N(CC(=O)NC(C)CCc2ccccc2)C1=O (centres undefined) | -2 | nt | -4 | 3 | 16 | -112 | nt | nt | nt
COc1ccc(-c2cc(C(=O)N3CCN(c4ccccc4OC)CC3)no2)cc1OC | 23 | 8 | 7 | 22 | 15 | -25 | nt | nt | nt
Cc1ccc(-c2cn(-c3ccccc3)c(=S)[nH]2)cc1C | 48* | 8 | 37 | 52* | 47* | -4 | 21 | 42* | 49*
Cn1c(O)c(/C=C2\C=NN=C2c2ccccc2)sc1=S | 42* | 4 | 24 | 65* | 57* | -20 | 42* | 42* | 57*
N#C/C(=C\c1c(Cl)cccc1Cl)c1nc2ccccc2o1 | 40* | 12 | -5 | 62* | 73* | -45 | 75* | -15 | 74*
NS(=O)(=O)c1cc(C(=O)OCC(=O)N2CCOCC2)ccc1Cl | 12 | -6 | 1 | -1 | -17 | -15 | nt | nt | nt
O=[N+]([O-])c1cccc(NC(=S)N2CCc3ccccc32)c1 | 25 | 16 | 33 | 51* | 43* | -11 | 32* | nt | 49*
Cc1ccc(Nc2cc(C)nn2-c2nc(C)cc(C)n2)cc1 | 44* | 15 | 35 | 53* | 47* | -25 | 25 | -25 | 47*
COc1ccc(/C=N/NC(=O)c2nn(C)cc2Br)cc1CSCc1ccco1 | 26 | 10 | 18 | 52* | 44* | -11 | 20 | nt | 47*
O=C1CCCCC1C(Nc1ccc(Br)cc1)c1ccccc1 (centres undefined) | 29 | 20 | 34 | 53* | 41* | -13 | 32* | nt | 48*
CCc1ccc2c(c1)C1(NN=C(c3ccc(C)cc3)S1)C(=O)N2 (centres undefined) | 40* | 5 | 9 | 83* | 92* | -73 | 88* | 10 | 81*
CCc1ccccc1N(CC(=O)OC)S(C)(=O)=O | 7 | -3 | 2 | 4 | 5 | -11 | nt | nt | nt
Fc1ccccc1-n1cc(-c2ccccc2)[nH]c1=S | 38 | -13 | 7 | 31 | 33 | -5 | nt | nt | nt
OC[C@@H]1[C@@H](c2ccc(F)cc2)C(c2ccccc2)=NN1c1ccccc1 | 18 | nt | nt | 46 | 16 | -43 | nt | nt | nt
Clc1ccc2[nH]c(-c3ccccc3)cc2c1 | 39 | 11 | 0 | 61* | 50* | -48 | 45* | nt | 73*
Oc1ccc(CN2CCN(Cc3ccccc3)CC2)c2cccnc12 | 17 | nt | -12 | -40 | 21 | nt | nt | nt | nt
SMILES | TIM10 inh | NALP1 inh | NLRP3 yeast inh | tim23-1 inh | tim10-1 inh | PfHsp90 set2 | tim10-1 confirm | tim10 confirm | tim23-1 confirm
COCCNC(=O)C(OC(=O)C1=Cc2ccccc2OC1)C(C)C (centres undefined) | -10 | 23 | 13 | 13 | -4 | -24 | nt | nt | nt
N/C(=N\OC(=O)CCC1CCCC1)c1ccc(Cl)cc1 | 79* | 18 | 10 | 59* | 61* | nt | 61* | 73* | 65*
COc1ccc(-n2nnnc2SCC(=O)Nc2c(C)n[nH]c2C)cc1 | -3 | nt | 12 | -3 | 2 | -3 | nt | nt | nt
Cc1ccsc1/C=N/Nc1nc(=O)[nH]nc1C | 43* | -5 | 2 | 50* | 52* | ? | 50* | 48* | 56*
O=C1c2ccccc2C(=O)N1CCOc1ccccc1Cl | -8 | 4 | 17 | 17 | 24 | -1 | nt | nt | nt
COc1ccc(-c2ccc(NC(=O)c3ccco3)cc2)nn1 | 46* | nt | 37 | 57* | 47* | 64 | 22 | 30 | 51*
C[C@H](NC(=O)c1ccccc1Cl)C(=O)OCc1cn2cc(Cl)ccc2n1 | -36 | nt | 3 | -53 | -38 | -27 | nt | nt | nt
CNC(=O)c1ccc(Nc2nnc(-c3ccc(O)cc3)c3ccccc23)cc1 | 2 | 9 | -6 | -7 | -5 | 13 | nt | nt | nt
CC(=O)Nc1c(Cl)cc2c(c1Cl)Cc1cc(C#N)ccc1-2 | nt | nt | nt | nt | nt | -26 | nt | nt | nt
N#CCc1nc(C(c2ccccc2)c2ccccc2)no1 | 19 | 7 | 23 | 31 | 23 | -33 | nt | nt | nt
O=C(NC1CCCCCC1)c1ccc([N+](=O)[O-])s1 | 29 | nt | 27 | 63* | 57* | nt | 50* | nt | 48*
COc1cccc(CN2C(=O)C(C)N(C(=O)c3ccccc3)c3ccccc32)c1 (centres undefined) | 34 | 13 | 32 | 36 | 20 | -19 | nt | nt | nt
COc1ccc(C(C)=O)cc1CC(=O)Nc1ccc2c(c1)CCC2 | -3 | 28 | -7 | 12 | -1 | 8 | nt | nt | nt

Assay outcomes as filed in PubChem.
